# Screening results: PubChem BioAssay, several laboratories
# In the library only some 4.2% were active in any assay of this set; here they are far more common.
# S1P4 antag: antagonists of human S1P4 receptor; O95977; S1P4-expressing cells, antagonist mode, reporter read-out; inhibition, % at 4.98 µM; actives 0.26% (n = 220,000); AID 1510; in the data active = inhibition above about 29%;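 note: 0% = wells stimulated with agonist and 100% = vehicle wells without agonist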
# Target sequence (O95977 whole entry, looked up): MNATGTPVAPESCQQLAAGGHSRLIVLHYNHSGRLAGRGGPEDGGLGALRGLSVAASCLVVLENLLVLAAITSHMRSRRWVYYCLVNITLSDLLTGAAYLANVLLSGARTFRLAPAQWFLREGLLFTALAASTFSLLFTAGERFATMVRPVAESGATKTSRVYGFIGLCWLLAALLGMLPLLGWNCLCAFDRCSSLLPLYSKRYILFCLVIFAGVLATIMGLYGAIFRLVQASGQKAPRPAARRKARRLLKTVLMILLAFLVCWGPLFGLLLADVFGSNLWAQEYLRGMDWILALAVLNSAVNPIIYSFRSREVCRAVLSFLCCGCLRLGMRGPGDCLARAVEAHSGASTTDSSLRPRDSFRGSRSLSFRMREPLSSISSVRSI
# S1P4 agonist: activates the human S1P4 receptor | O95977 | S1P4-expressing cell line, agonist reporter assay | activation, % at 4.98 µM | actives 0.35% (n = 220,000); in the data active = activation above about 11%;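 note: 0% = DMSO vehicle and 100% = reference agonist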
# Hsp70 act: switches on Hsp70 transcription; AID 1203; HeLa Hsp70 promoter luciferase reporter, luminescence; scaled: vehicle 0, proteasome-inhibitor control 100%; activation, % at 10 µM; actives 0.04% (n = 200,000);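 active = activation above the mean across all tested compounds plus 3 SD, cutoff set per campaign, cut at about 5.5% in these data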;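 note: 100% = MG132 at 30 µM as the positive control and 0% = DMSO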
# CHOP inh: blocks CHOP induction under ER stress | CHO-K1 CHOP-promoter luciferase, tunicamycin-induced, 15-18 h | actives 3.8% (n = 220,000) | AID 2732 | inhibition, % at 10 µM;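 active = compounds that reduced the stress-induced luciferase reporter signal by more than about 70% of percent inhibition, limit read from the data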;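 note: 0% = tunicamycin plus vehicle and 100% = wells without tunicamycin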
# * marks the source's active call; other numbers are inactive results; · = no result given.
SMILES,S1P4 antag,S1P4 agonist,Hsp70 act,CHOP inh
CCOC(=O)c1c(C)[nH]c(N=Nc2cccc(C)c2)c1C,-15,-1,0,71*
CC(=O)OC1COC(OC2C(O)C(C)OC(OC3C(OC4CCC5(C)C(CCC6(C)C5CC=C5C7CC(C)(C)CCC7(C(=O)O)CCC56C)C4(C)CO)OCC(O)C3O)C2O)C(O)C1OC(C)=O (stereo unspecified),15,2,-1,92*
CCCCn1c(=N)n(CC(O)COc2ccc(C)cc2)c2ccccc21 (stereo unspecified),20,-1,0,72*
CCCCOCC(O)Cn1c(C)nc2ccccc21 (stereo unspecified),6,0,0,9
CCc1ccc2c(c1)/C(=N/N(C)C(=S)NC)C(=O)N2,-1,0,0,42
O=C(NC(=S)Nc1nc(-c2ccc(Br)cc2)cs1)c1ccco1,-4,1,0,84*
Fc1ccc(-c2cc(C(F)(F)F)nc(NCc3cccs3)n2)cc1,-5,2,0,72*
CC(C)(C)C(=O)/C(=C/c1ccncc1)n1cncn1,-6,-2,0,85*
CC(NC(=O)CCSc1nc(-c2ccco2)cc(C(F)(F)F)n1)c1ccccc1 (stereo unspecified),-6,0,0,23
Cc1ccc(NC(=O)Nc2nc3ccccc3s2)cc1NC(=O)Nc1nc2ccccc2s1,4,2,·,5
COc1ccc(-n2nccc2-c2nn(-c3cccc(OC)c3)c(=O)n(C)c2=O)cc1,-1,1,0,10
COc1cccc(/C=N/n2c(-c3ccco3)nc3ccccc3c2=O)c1,-10,-1,0,-28
C[C@H](NC(=O)OCc1ccccc1)C(=O)NNC(=O)[C@H](Cc1ccccc1)NC(=O)OC(C)(C)C,·,·,·,25
CCN(CCNC(=O)C1CCC(=O)N1Cc1ccc(C)cc1)c1ccccc1 (stereo unspecified),10,1,0,8
Cn1c(SCc2cccc([N+](=O)[O-])c2)nc2c(c1=O)SCC2,9,-1,1,75*
CC1=C(C(=O)Nc2ccccc2)C(c2ccco2)NC(=S)N1 (stereo unspecified),-11,3,0,-4
CCCCC(=O)NC(c1cccs1)c1cc(Cl)c2cccnc2c1O (stereo unspecified),2,0,0,97*
O=C(C#Cc1cccc([N+](=O)[O-])c1)c1ccccc1,9,0,0,108*
Cc1ccccc1Cn1nc(C)c(NC(=O)c2noc3c2CC(C(C)(C)C)CC3)c1C (stereo unspecified),5,0,0,32
c1ccc(-c2nccc(-c3ccc4c(c3)OCO4)n2)cc1,-13,1,0,7
Cc1ccccc1C(=NC(=O)c1ccccc1)c1ccccc1,-7,1,0,72*
CC1CN(c2nc(-c3ccccc3)nc3ccccc23)CC(C)O1 (stereo unspecified),-3,-1,0,82*
COc1c(F)c(F)c(C(=O)Nc2ccc(-c3nc4ccccc4[nH]3)cc2)c(F)c1F,-10,0,0,83*
COC(=O)c1ccc(CNC(=O)COC(=O)C2CCC(C(C)(C)C)CC2)cc1 (stereo unspecified),-2,1,0,93*
O=C(c1cc2c(s1)-c1ccccc1OC2)N1CCCC1,-9,-5,0,61
SMILES,S1P4 antag,S1P4 agonist,Hsp70 act,CHOP inh
CN(C(=O)c1cc2nc(-c3ccco3)cc(C(F)(F)F)n2n1)C1CCCCC1,-1,1,0,93*
CCN1CCN(Cc2ccc(NC(=O)c3ccc(C)c(NC(=O)c4nccnc4N)c3)cc2C(F)(F)F)CC1,·,·,·,79*
CN1CCN(C(=O)c2ccc3c(c2)N(Cc2ccc(Cl)cc2)C(=O)c2ccccc2S3=O)CC1 (stereo unspecified),11,-2,0,16
CCC(=O)NC(c1cccs1)c1cc(Cl)c2cccnc2c1O (stereo unspecified),8,0,0,24
O=C(NCc1ccc2c(c1)OCO2)c1ccc(CS(=O)(=O)c2ccc(Br)cc2)o1,-28,0,0,74*
CNCc1ccccc1OCC(=O)Nc1ccccc1OC,-15,0,0,22
O=C(/C=C/c1ccc(Cl)cc1Cl)NC(=S)Nc1ccc(CN2CCOCC2)cc1,-8,4,-1,40
O=C1CCCN1CCCNC(=S)Nc1ccccc1Cl,-19,2,0,0
O=[N+]([O-])c1ccc(N/N=C\c2ccccc2OCc2ccccc2)cc1,-16,-1,0,76*
Cc1nc(-c2ccc(NS(=O)(=O)c3ccccc3)cc2)cs1,4,0,0,15
Cc1cc(C(=O)COc2cccnc2[N+](=O)[O-])c(C)n1-c1ccccc1,-30,1,-1,75*
O=C(/C=C/c1cccs1)N1CCN(c2ccccc2F)CC1,-4,0,0,11
COc1cccc(-c2cc(C(F)(F)F)nc(N3CCOCC3)n2)c1,-5,-4,0,74*
Cc1ccccc1Cn1c(=N)n(CC(O)c2ccco2)c2ccccc21 (stereo unspecified),-1,0,0,60
O=C(NCc1cccc(Cl)c1)c1cnn2c1NC(c1ccco1)CC2C(F)(F)F (stereo unspecified),-8,2,0,91*
Cc1ccccc1Nc1c([N+](=O)[O-])ccc2c1=NC1(CCCCC1)N=2,-8,-1,0,76*
COc1ccc(-c2cn3cccnc3n2)cc1NC(=O)c1ccc(Br)o1,-20,2,0,86*
CN(C)c1nc(-c2ccc([N+](=O)[O-])cc2)cs1,24,1,0,72*
O=C(CN1CCCN(S(=O)(=O)c2ccc(Br)s2)CC1)Nc1ccc(Cl)cc1,-5,1,0,72*
CCOc1ccccc1NC(=O)CSc1nnc(CNC(=O)c2ccco2)o1,9,-3,0,17
O=C(COC(=O)CCC1CCCC1)Nc1ccc(Cl)cn1,-14,0,0,73*
CC(NC(=O)c1cnc2n(c1=O)CCS2)c1ccccc1 (stereo unspecified),-1,0,0,-7
O=C(CSc1nnnn1CCCO)Nc1ccc2c(c1)OCO2,-2,2,1,4
CCn1c(=O)c(=O)[nH]c2cc(C(=O)NC3CCCC3)ccc21,-21,0,0,-5
COc1ccc(NC(=O)CC2C(=O)N(c3ccc(Cl)cc3)C(=S)N2CCc2ccccn2)cc1 (stereo unspecified),-4,-1,0,25
SMILES,S1P4 antag,S1P4 agonist,Hsp70 act,CHOP inh
C=CCNc1nc(Nc2ccc([N+](=O)[O-])cc2)nc(OC)n1,-13,-1,0,12
Cc1ccsc1C(=O)C1CCCN(Cc2cccn2-c2ccc(Cl)cn2)C1 (stereo unspecified),7,0,0,-2
CC(C)(C)C(=O)NCCn1ccc2ccccc21,0,3,0,36
C=CCN(C(=O)CSC1=NC(=O)CN1C(C)=O)c1nc(C)c(-c2ccccc2)s1,-3,2,0,95*
CCCc1nc2sc3c(=O)n(N)cnc3c2c2c1CCCC2,-22,2,0,74*
Cc1ccccc1C(=O)Nc1nc(SCc2ccc(Cl)cc2)n[nH]1,15,1,·,13
Cc1ccc(NC(=O)COC(=O)Cn2cnc3ccccc32)cc1S(=O)(=O)N(C)C,-21,0,0,-11
COc1ccc(NC(=O)CN2CCN(CC(=O)Nc3ccccc3Cl)CC2)c(OC)c1,8,0,0,28
Cc1nn(C(=O)c2ccco2)c(C)c1Sc1ccccc1,-12,0,0,93*
